KDM5B inhibitor: Primary screen for KDM5B Histone Demethylases FDH-coupled qHTS | actives 2.6% (n = 220,000) | KDM5B demethylase, FDH-coupled NADH fluorescence (FDH is formaldehyde dehydrogenase) | Potency, µM (top dose mostly 57.7 µM), usual class: inhibitors | AID 1347165, 2019; active means well fitted inhibition curve with a large enough effect; further: 0% is about no effect; nearly all actives have a fitted effect of over 70% in size
Target sequence (Q9UGL1 whole entry, looked up): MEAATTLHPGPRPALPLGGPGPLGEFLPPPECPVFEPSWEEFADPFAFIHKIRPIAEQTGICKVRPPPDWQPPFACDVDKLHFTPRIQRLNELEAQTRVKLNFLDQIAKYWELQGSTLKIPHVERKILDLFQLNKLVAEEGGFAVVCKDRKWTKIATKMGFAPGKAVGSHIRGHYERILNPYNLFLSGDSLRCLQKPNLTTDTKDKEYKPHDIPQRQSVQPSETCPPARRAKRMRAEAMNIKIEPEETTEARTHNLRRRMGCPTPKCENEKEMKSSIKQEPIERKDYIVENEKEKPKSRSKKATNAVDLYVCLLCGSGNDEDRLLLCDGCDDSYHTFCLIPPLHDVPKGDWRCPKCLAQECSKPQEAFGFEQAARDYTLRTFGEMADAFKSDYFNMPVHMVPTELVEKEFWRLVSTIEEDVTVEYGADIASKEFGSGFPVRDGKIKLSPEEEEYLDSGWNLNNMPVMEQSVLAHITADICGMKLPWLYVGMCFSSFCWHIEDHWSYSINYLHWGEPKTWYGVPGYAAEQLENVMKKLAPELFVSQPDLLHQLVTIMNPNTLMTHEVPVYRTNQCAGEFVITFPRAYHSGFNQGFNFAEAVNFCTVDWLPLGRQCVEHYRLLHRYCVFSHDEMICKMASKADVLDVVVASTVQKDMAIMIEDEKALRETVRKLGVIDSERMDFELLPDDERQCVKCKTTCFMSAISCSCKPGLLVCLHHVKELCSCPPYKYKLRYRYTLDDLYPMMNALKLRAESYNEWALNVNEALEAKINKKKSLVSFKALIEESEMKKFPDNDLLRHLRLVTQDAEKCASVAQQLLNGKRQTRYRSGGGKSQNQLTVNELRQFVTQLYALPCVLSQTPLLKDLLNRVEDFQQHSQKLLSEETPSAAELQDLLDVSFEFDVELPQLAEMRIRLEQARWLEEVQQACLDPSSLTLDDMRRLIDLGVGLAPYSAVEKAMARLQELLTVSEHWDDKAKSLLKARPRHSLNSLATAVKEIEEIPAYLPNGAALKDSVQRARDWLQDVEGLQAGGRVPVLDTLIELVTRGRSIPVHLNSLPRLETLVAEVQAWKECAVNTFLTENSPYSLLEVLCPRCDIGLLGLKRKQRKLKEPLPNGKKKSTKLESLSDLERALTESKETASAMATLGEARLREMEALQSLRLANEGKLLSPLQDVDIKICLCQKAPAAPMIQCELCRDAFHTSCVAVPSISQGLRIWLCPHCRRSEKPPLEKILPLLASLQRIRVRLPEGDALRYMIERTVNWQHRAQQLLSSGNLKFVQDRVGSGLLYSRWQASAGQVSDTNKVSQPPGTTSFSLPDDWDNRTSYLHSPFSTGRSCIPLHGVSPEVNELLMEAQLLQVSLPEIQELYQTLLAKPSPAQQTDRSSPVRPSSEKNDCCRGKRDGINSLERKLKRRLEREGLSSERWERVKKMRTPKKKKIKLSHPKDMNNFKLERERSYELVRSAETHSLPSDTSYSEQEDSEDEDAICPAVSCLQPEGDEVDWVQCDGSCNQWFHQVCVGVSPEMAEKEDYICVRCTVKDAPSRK
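KDM5BΔAP (200 nM final) in 50 mM HEPES pH 7.5, 0.01% Tween-20 was preincubated 10 min at RT with compound over a concentration range. Substrate mix (H3K4me3 12.5 µM, α-KG 25 µM, Fe²⁺, ascorbate, NAD⁺, FDH) was added, and NADH fluorescence change over 30 min gave dose-response curves.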
* = called active by the depositor; i = inactive. Shown is part of a subset that was picked to be rich in hits. Potency means the concentration at half of the fitted maximal effect.

SMILES	KDM5B inhibitor
O=C(OCC(=O)c1cccs1)c1ccc(C(=O)c2ccccc2)cc1	i
COC(=O)C1C(=O)CC(C)(O)C(C(=O)OC)C1c1ccc(C)cc1 (configuration not stated)	i
O=C(NCCc1cccs1)c1ccc(Cl)cc1	i
CCCn1nnc(NCc2cccc(Cl)c2)n1	i
Cc1ccc(Cc2c(C)nc3c(C(=O)N4CCC(Cc5nncn5CC5CC5)CC4)cnn3c2C)cc1	28.2µM*
CC(C)(C)c1coc([C@@H]2COCCN2Cc2cnc3ccccc3c2)n1	i
CC1(C)CC(Nc2nccc(C(F)(F)F)n2)CC(C)(C)N1	i
O=C(O)c1ccc(CN2CC[C@H](c3nnc(-c4ccc(Cl)cc4)o3)C2)cc1	i
Cc1cn2nc(C(=O)NCc3ccc(F)cc3F)cc2c(=O)[nH]1	i
c1ccc(CSc2nc3ncccc3[nH]2)cc1	i
CN(C)C(=O)COC(=O)CCc1c[nH]c2ccccc12	i
O=Cc1ccccc1-c1cnc2ccccc2c1	i
CN(C(=O)CCc1ncc(-c2ccccc2F)o1)C1CCS(=O)(=O)C1 (configuration not stated)	i
O=C(NCc1ccc(CN2CCCC2)cc1)c1cc(S(=O)(=O)N2CCCC2)ccc1Cl	i
O=C(c1ccc(F)cc1Cl)N1CCC2(CC1)NC(=O)N(c1ccccc1Cl)N2	i
O=C(c1sc2ccccc2c1Cl)N1CCCCC1	i
COc1cccc(F)c1-c1ncc2c(n1)OCCN(CC1CC1)C2=O	28.2µM*
CC(=O)N1CCN(C(=O)Cn2ccc3c(Br)cccc32)CC1	i
CN(CCSc1ccc(Cl)cc1)Cc1nc2ccccc2c(=O)[nH]1	i
CCCCCn1nc(C(=O)Nc2nc(C)cs2)c2ccccc2c1=O	i
CC(C)NC(=O)c1nc(-c2ccc3[nH]ccc3c2)no1	i
CC(C)c1ccc(S(=O)(=O)NCC(c2cccs2)N(C)C)cc1 (configuration not stated)	i
O=C(Cc1c(F)cccc1Cl)N[C@@H]1CCOC[C@H]1OCCO	i
COCCN(Cc1ccco1)C(=O)c1ccc(S(C)(=O)=O)cc1	i
Cc1cccc2cc(CN(CC(C)C)C(=O)c3ccccc3)c(=O)[nH]c12	i
SMILES	KDM5B inhibitor
COC1CN(c2cccc(F)c2)C12CCN(C(=O)CC1CCCCC1)CC2 (configuration not stated)	i
CC1=C(C(=O)Nc2ccc(C)cc2C)C(c2ccc(C)cc2)NC(=S)N1 (configuration not stated)	i
Cc1[nH]c2ccccc2c1C(=O)C(=O)N1CCN(C2CC2)CC1	i
Cc1cc(C)cc(-c2ccc(C=O)cc2)c1	31.6µM*
COc1cc2c(cc1OC)C(C[C@H]1CN(S(=O)(=O)c3ccc(C#N)cc3)CC[C@H]1CC(=O)O)=NCC2	28.2µM*
COCCN(C)C[C@@H]1CN(C(=O)c2ccc(=O)[nH]n2)C[C@@H]1CO	i
CC1=C[C@@H](CN2C(=O)C(C)=C(C)C2=O)[C@H](C(C)C)C[C@H]1Cc1nc2ccccc2[nH]1	i
O=C1NCCCN1C1CCN(Cc2cccnc2)CC1	i
Cc1cc(SCC(=O)O)c(C)cc1Br	i
CC(OC(=O)c1cnc(Cl)c(Cl)c1)C(=O)NC(C)(C#N)C(C)C (configuration not stated)	i
Cc1nc2nc(C)c(NC(=O)Nc3ccccc3C(F)(F)F)c(=O)n2[nH]1	i
Cc1ccc(-c2noc([C@@H]3CCCN3C(=O)c3ccccn3)n2)cc1	i
Cc1ccc(C(=O)N[C@@H]2CN(c3ccncn3)C[C@H]2CN(C)C)cn1	i
COc1ccc(-c2ccc3nnc(CNC(=O)c4cc(Cl)ccc4F)n3n2)cc1	28.2µM*
COc1ccc(-c2nc(S(=O)(=O)c3ccc4c(c3)OCCO4)c(N3CCOCC3)o2)cc1	i
CCc1noc(-c2cccn3c(CNC(=O)C4CC4)nnc23)n1	25.1µM*
COCCn1c(-n2nc(C)cc2C)nc2c1c(=O)n(Cc1cccc(Cl)c1)c(=O)n2C	i
CCn1nc(C(=O)OCC(=O)Nc2ccccc2Oc2ccccc2)c2ccccc2c1=O	i
COc1ccc(CN[C@H]2[C@H](O)[C@H](O)C[C@@H]2c2cccnc2)cc1	i
C#CCNC(=O)c1nc(-c2cc(Cl)cc(Cl)c2)c2ccccn12	10µM*
Cc1sc(NC(=O)c2cccc(C#N)c2)c(C#N)c1C	i
COc1cc(C(=O)NCCNC(=O)c2cn(C)c3ccccc23)cc(OC)c1OC	i
COc1ccccc1C(=O)N1CCC2(CC1)OC(=O)N(CCOc1ccccc1)C2(C)c1cccnc1 (configuration not stated)	i
O=C(NC1CCN(c2cc(-c3ccc(F)cc3)[nH]n2)CC1)c1ccc(F)cc1F	i
CCN(Cc1ccc2c(c1)OCCO2)C(=O)Cn1cnc2c(cnn2C)c1=O	i
SMILES	KDM5B inhibitor
Cc1cc(-c2nc(-c3c(C)noc3C)cc3c2cc(C)n3CCN(C)C)ccn1	35.5µM*
CCN(c1ccccc1)S(=O)(=O)c1ccc(C(=O)OC2CCCCC2=O)cc1 (configuration not stated)	i
O=S(=O)(NC1CCN(S(=O)(=O)c2ccc(Br)cc2)CC1)c1cccs1	i
O=Cc1ccc(-c2ccc(F)cc2)cc1	89.1µM*
Cc1cnc(C)n1C1CCN(S(=O)(=O)c2ccccc2)CC1	i
CN(C)c1cccc(Oc2nnnn2[C@H]2CO[C@H]3[C@@H]2OC[C@@H]3NS(=O)(=O)c2ccccc2C#N)c1	i
COc1ccc(OCC2(C)COc3ccc(C(=O)NCCc4ccccc4)cc3N2)cc1 (configuration not stated)	31.6µM*
Cc1ccc(NC(=O)C2CC2)cc1NC(=O)C1(C)CC1(Cl)Cl (configuration not stated)	i
CC(Oc1cccc(Br)c1)C(=O)NNC(=O)c1ccc2c(c1)NC(=O)CCS2 (configuration not stated)	i
O=C(c1ccc(-c2ccco2)cc1)N1CCOC(c2ccccc2)C1 (configuration not stated)	28.2µM*
C=CCNC(=O)c1cc(-c2ccc3c(c2)OCO3)on1	i
COc1ccc(CC(=O)NCCc2csc3nc(-c4ccccc4F)nn23)cc1	i
Cc1nn2c(-c3ccco3)ccnc2c1-c1ccc(F)cc1	i
CCOC(=O)C(NC(=O)c1ccccc1)(Nc1ccccc1OC)C(F)(F)F (configuration not stated)	i
CCn1nccc1C(=O)N1CCC2(CC1)N(Cc1cccc(F)c1)C(=O)CS2=O (configuration not stated)	i
COc1ccc(CN[C@H]2[C@H](O)[C@H](O)C[C@@H]2c2ccc(N3CCOCC3)nc2)cn1	31.6µM*
Fc1cnc(N2CCCC(OCc3cccnc3)C2)nc1N1CCOCC1 (configuration not stated)	28.2µM*
O=C(Nc1ccccc1)c1cccc(CSc2cccc[n+]2[O-])c1	i
Cn1nc(C(=O)OCCOc2ccc(Cl)cc2)c2ccccc2c1=O	i
Cc1noc(-c2ccn3c(CNC(=O)COc4ccccc4)nnc3c2)n1	12.6µM*
CC(O)CNc1nc2c(c(=O)n(Cc3ccccc3Cl)c(=O)n2C)n1C (configuration not stated)	i
O=C(Nc1cccc(Cl)c1)C1CCCN1c1nc2ncccc2o1 (configuration not stated)	i
COc1ccc(-c2cc(C(=O)NC3CCCC3)no2)cc1	i
CC(C)NC(=O)C1CCN(C(=O)N2CC3CC(C2)[C@H]2CCCC(=O)N2C3)CC1 (some centres not stated)	i
Cc1ncsc1CCNC(=O)c1ccc2nc(-c3ccccc3)cn2c1	25.1µM*
CCOc1ccccc1NC(=O)N1CC2CC(C1)[C@H]1CCCC(=O)N1C2 (some centres not stated)	i
C#CCN(C)CC[C@@H]1CC[C@H](O)[C@@H](C(=O)NCCOC)O1	i
O=S1(=O)NCC(O)c2sccc21 (configuration not stated)	i

Compound activity (PubChem BioAssay)
